Source: PubChem BioAssay (Tox21)
Inconclusive results are not listed. Entries that show only a call come without a potency. Unmarked numbers belong to inactive results. Calls of active or inactive are those of the source. Calls follow the shape of the dose curve; as a rule, active = well fitted activation curve with a large enough effect in the signal ratio in the repeat runs (not every such curve was filed as active); inconclusive = weak or mixed curves, or effect the other way; inactive = no such curve, though single readings can be large or run the other way; the % refers to the signal ratio.
Potency is read from the fitted curve at half-maximal effect.

These compounds were tested against Glucocorticoid receptor (Homo sapiens) (UniProt P04150) (assay: qHTS assay to identify small molecule agonists of the glucocorticoid receptor (GR) signaling pathway (AID 720691)). Settings: GR-bla HeLa, beta-lactamase reporter ratio, 18 h; series mostly up to 62.4 µM.
Glucocorticoid receptor (Homo sapiens), sequence (P04150 whole entry, looked up): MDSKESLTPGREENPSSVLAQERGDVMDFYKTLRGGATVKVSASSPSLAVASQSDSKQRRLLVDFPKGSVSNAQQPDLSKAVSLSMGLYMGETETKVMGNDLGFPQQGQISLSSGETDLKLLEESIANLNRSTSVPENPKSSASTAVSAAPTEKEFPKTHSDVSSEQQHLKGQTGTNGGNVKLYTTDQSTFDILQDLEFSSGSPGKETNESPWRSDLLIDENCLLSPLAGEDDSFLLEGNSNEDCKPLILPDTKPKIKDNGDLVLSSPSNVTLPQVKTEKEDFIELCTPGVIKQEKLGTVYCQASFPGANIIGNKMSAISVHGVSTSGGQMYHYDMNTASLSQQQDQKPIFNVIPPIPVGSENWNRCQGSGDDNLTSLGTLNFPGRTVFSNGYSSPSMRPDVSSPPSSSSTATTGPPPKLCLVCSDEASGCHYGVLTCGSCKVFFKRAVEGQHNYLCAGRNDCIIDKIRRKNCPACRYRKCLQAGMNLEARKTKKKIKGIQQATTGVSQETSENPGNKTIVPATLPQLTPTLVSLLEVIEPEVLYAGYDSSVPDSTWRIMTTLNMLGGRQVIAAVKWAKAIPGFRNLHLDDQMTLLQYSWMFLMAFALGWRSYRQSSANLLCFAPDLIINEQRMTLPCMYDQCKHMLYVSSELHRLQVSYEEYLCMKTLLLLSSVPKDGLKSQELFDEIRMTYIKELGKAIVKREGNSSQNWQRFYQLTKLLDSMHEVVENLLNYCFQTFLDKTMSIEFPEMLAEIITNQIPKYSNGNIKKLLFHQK
Description: U.S. Tox21 Program National Center for Advancing Translational Sciences [NCATS] NIH Chemical Genomics Center [NCGC] U.S. Environmental Protection Agency [EPA] National Institutes of Environmental Health Sciences [NIEHS] National Toxicology Program [NTP] U.S. Food and Drug Administration [FDA] Tox21 Assay Overview: The Glucocorticoid receptor (GR) is one of the members of the nuclear receptor family of ligand-dependent transcription factors. GR plays a critical role in carbohydrate, protein and lipid metabolisms and programmed cell death. CellSensor GR-bla HeLa cell line (Invitrogen) contains a beta-lactamase reporter gene under the control of the glucocorticoid response element stably integrated into HeLa cells, a cervical cancer cell line that expresses glucocorticoid receptor. The activation of the reporter gene under culture conditions can be detected by fluorescence intensity. This cell line has been used to screen the Tox21 10K compound library and to identify the compounds that activate the GR signaling.
Tox21 Assay Protocol Summary: The GR-bla HeLa cells were dispensed at 1500 cells/6 ul/well in 1536-well black wall/clear bottom plates using a Multidrop Combi (ThermoFisher Scientific, Waltham, MA) dispenser. After the assay plates were incubated at a 37 C/5% CO2 incubator for 4 hours, 23 nL of compounds dissolved in DMSO, positive controls or DMSO only was transferred to the assay plate by a pintool station (Kalypsys, San Diego, CA). The plates were incubated at 37 C for 18 hours. After 1 uL of LiveBLAzerTM B/G FRET substrate was added using a Flying Reagent Dispenser (Aurora Discovery, San Diego, CA), the plates were incubated at room temperature for 2 hours, and fluorescence intensity was measured by an Envision plate reader (PerkinElmer, Shelton, CT).
In the case of `CCCc1c2oc(C(=O)O)cc(=O)c2cc2c(=O)cc(C(=O)O)n(CC)c12`, the Potency was “inactive”. In the case of `Cc1ccc([N+](=O)[O-])c(N)c1`, the Potency was “inactive”. For `COc1ccc2nc(NC(=O)Nc3ccccc3)sc2c1`, the Potency was “inactive”. With `NC1=NCC2c3ccccc3Cc3ccccc3N12` (stereo not given) the Potency was “inactive”. `CCCCNCCCC` was tested, and the Potency was “inactive”. For `O=C(O[C@@H](C(=O)O)[C@@H](OC(=O)c1ccccc1)C(=O)O)c1ccccc1`, the Potency was “inactive”. `OCCN(CCO)c1ccccc1` was tested, and the Potency was “inactive”. In the case of `COC(=O)c1ccc(OC)cc1`, the Potency was “inactive”. For `O=C1CCN(c2ccccc2)N1`, the Potency was “inactive”. In the case of `CCCOCCC`, the Potency was “inactive”. For `CC(C)Nc1nc(N)nc(Cl)n1`, the Potency was “inactive”. For `CC(C)OC(C)C`, the Potency was “inactive”. For `CCCCCCOc1ccc(N)cc1`, the Potency was “inactive”. With `C=CC(C)(O)CC/C=C(\C)CCC=C(C)C` (stereo not given) the Potency was “inactive”. `CCOc1ccc(NC(N)=O)cc1` was tested, and the Potency was “inactive”. In the case of `COc1nc(C)nc(NC(=O)NS(=O)(=O)c2ccccc2OCCCl)n1`, the Potency was “inactive”. For `CCCCCCCCCCCCCCCCOP(=O)([O-])OCC[N+](C)(C)C`, the Potency was “inactive”. `NCCC(O)(P(=O)(O)O)P(=O)(O)O` was tested, and the Potency was “inactive”. `CN1CCN(c2c(F)cc3c(=O)c(C(=O)O)cn(CCF)c3c2F)CC1` was tested, and the Potency was “inactive”. In the case of `Nc1ccc2ccccc2c1S(=O)(=O)O`, the Potency was “inactive”. In the case of `NC(Cc1ccc(F)cc1)C(=O)O` (stereo not given), the activation was -7.29% [at 6.9 µM]. `C[C@]12CCC(=O)C=C1CC[C@@H]1[C@@H]2CC[C@@]2(C)[C@H]1CC[C@]2(O)C(=O)CO` was tested, and the Potency was 12 µM (active). With `CCCCC1CCC(=O)O1` (stereo not given) the Potency was “inactive”. With `COc1ccc(Nc2ccc(OC)cc2)cc1` the Potency was “inactive”. For `CC(C)c1ccccc1`, the Potency was “inactive”. For `COC(=O)c1ccc2cc(C(=O)OC)ccc2c1`, the Potency was “inactive”. For `CC(C)C1=CC2=CC[C@@H]3[C@](C)(CCC[C@@]3(C)C(=O)O)[C@H]2CC1`, the Potency was “inactive”. With `Oc1ccccc1C=NCc1ccccc1` the Potency was “inactive”. In the case of `CN1CCN(c2c(F)cc3c(=O)c(C(=O)O)cn4c3c2SCC4)CC1`, the Potency was “inactive”. With `CCCCCCCCOC(=O)CCCCCCCCC(=O)OCCCCCCCC` the Potency was “inactive”. For `NC(=O)Cc1cccc(C(=O)c2ccccc2)c1N`, the Potency was “inactive”. With `CCN(CC)CCNC(=O)COc1ccc(Cl)cc1` the Potency was “inactive”. In the case of `Cc1cccc(C)c1NC(=O)CN1CCCCCC1`, the Potency was “inactive”. For `CO[C@@]1(NC(=O)CSCC#N)C(=O)N2C(C(=O)O)=C(CSc3nnnn3C)CS[C@@H]21`, the Potency was “inactive”. In the case of `Nc1cccc(S(=O)(=O)O)c1`, the Potency was “inactive”. With `CCOC(=O)C1CC(=O)C(=C(O)C2CC2)C(=O)C1` (stereo not given) the Potency was “inactive”. In the case of `CCc1cc(Cl)c(OC)c(C(=O)NC[C@@H]2CCCN2CC)c1O`, the Potency was “inactive”. For `CC1(O)CSC(C)(O)CS1` (stereo not given), the Potency was “inactive”. With `COC(=O)N[C@H](C(=O)N[C@@H](Cc1ccccc1)[C@@H](O)CN(Cc1ccc(-c2ccccn2)cc1)NC(=O)[C@@H](NC(=O)OC)C(C)(C)C)C(C)(C)C` the Potency was “inactive”. In the case of `CC(C)=CCCC(C)CCOC=O` (stereo not given), the Potency was “inactive”.
